# Results reported in PubChem BioAssay (EPA / NIEHS).
# Calls of active or inactive are those of the source. How the source made its calls: active means hit-call score of the fitted dose curve at least 0.9, where 1 is the maximum; inactive means score below 0.9.
# Biological target: Myc proto-oncogene protein (Homo sapiens) (UniProt P01106)
# Assay: ATG_Myc_CIS: Attagene CIS-FACTORIAL HepG2 Assay for human Myelocytomatosis (Myc) Proto-Oncogene Transcription Factor (AID 2282990)
# Settings: HepG2, Attagene cis-reporter transcription factor activity; actives raise or lower the signal
# Procedure: ATG_CIS is a cell-based, multiplexed-readout assay that uses HepG2, a human liver cell line, with measurements taken at 24 hours after chemical dosing in a 24-well plate.ATG_Myc_CIS is one of 52 assay component(s) measured or calculated from the ATG_CIS assay. It is designed to make measurements of mRNA induction, a form of inducible reporter, as detected with fluorescence intensity signals by Reverse transcription polymerase chain reaction (RT-PCR) and Capillary electrophoresis technology.Data from the assay component ATG_Myc_CIS was analyzed into 1 assay endpoint. This assay endpoint, ATG_Myc_CIS, was analyzed with bidirectional fitting relative to DMSO as the negative control and baseline of activity. Using a type of inducible reporter, measures of mRNA for gain or loss-of-signal activity can be used to understand the reporter gene at the transcription factor-level as they relate to the gene MYC. Furthermore, this assay endpoint can be referred to as a primary readout, because this assay has produced multiple assay endpoints where this one serves a reporter gene function. To generalize the intended target to other relatable targets, this assay endpoint is annotated to the dna binding intended target family, where the subfamily is basic helix-loop-helix leucine zipper.
# Human liver HepG2 cells are transiently transfected with multiple reporter transcription units (MRTUs) in 6-well plates using FuGene 6 reagent (Roche; 3 ml FuGene/1 mg DNA). The MRTU constructs are regulated by a cis-regulating element (promoter). […] A major difference between the CIS and TRANS system is that in CIS activities of endogenous TFs are measured, whereas the TRANS assay evaluates changes in activities of exogenous, chimeric NR-Gal4 proteins. […] At the end of 24 hour incubation, total RNA was isolated using TriZol reagent (Invitrogen). The isolated RNA is then reverse-transcribed using oligo(dT) primer and Mo-MLV reverse transcriptase (Invitrogen) with DNAse I (Ambion) treatment for 30 min. The one-tenth of the produced cDNA was amplified by PCR using Taq DNA polymerase (Invitrogen) and two reporter sequence-specific primers. The PCR products were fluorescently labeled by primer extension with 6-arboxyfluorescein (6-FAM) 5'-labeled reporter sequence-specific primer (2 min at 95 C, 20 s at 68 C and 10 min at 72 C) and these products were digested with 5U of HpaI (New England Biolabs) for 2h at 37 C. The fragments were purified using Qiaquick PCR columns (Qiagen), analyzed on an ABI 3130xL genetic analyzer (Applied Biosystems) with peak positions identified by using a set of X-rhodamine (ROX)-labeled MapMarker1000 molecular weight standards (BioVentures). The raw capillary electrophoresis data was processed using Attagraph software (Attagene).
# Chain of Myc proto-oncogene protein (Homo sapiens) (P01106 whole entry, looked up): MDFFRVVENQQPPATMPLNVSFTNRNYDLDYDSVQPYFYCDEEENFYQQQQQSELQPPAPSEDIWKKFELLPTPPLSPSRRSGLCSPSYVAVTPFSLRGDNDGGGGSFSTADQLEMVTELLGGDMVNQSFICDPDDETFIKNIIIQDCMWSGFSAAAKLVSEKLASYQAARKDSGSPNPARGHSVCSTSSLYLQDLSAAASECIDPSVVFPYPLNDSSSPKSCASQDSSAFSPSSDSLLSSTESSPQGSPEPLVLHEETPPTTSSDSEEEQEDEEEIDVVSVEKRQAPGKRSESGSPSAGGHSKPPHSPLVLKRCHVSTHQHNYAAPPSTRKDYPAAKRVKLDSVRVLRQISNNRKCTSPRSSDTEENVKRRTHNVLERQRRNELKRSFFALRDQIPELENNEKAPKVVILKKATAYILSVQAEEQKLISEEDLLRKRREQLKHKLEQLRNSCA
SMILES,outcome,AC50
Nc1ncnc2nc[nH]c12,inactive,
NC(=O)Nc1ccccc1,inactive,
CC(C)C(=O)OCCOc1ccccc1,inactive,
C=Cc1cccc(C)c1,inactive,
Oc1ccc(/C=C/c2cc(O)cc(O)c2)cc1,inactive,
O=C(Oc1ccccc1)c1ccccc1O,inactive,
O=C(C=Cc1ccccc1)OCCc1ccccc1,inactive,
O=C(Cl)c1ccc(C(=O)Cl)cc1,inactive,
CC(Cl)COP(=O)(OCC(C)Cl)OCC(C)Cl (stereo not given),inactive,
Oc1ccc(-c2ccccc2)c(Cl)c1,inactive,
CC(C)C(=O)OCCc1ccccc1,inactive,
CCCCc1ccc(Cl)cc1,inactive,
C=CC(=O)O[C@H]1C[C@@H]2CC[C@@]1(C)C2(C)C,,167 µM (active)
Cn1cccc1,inactive,
O=C1c2ccccc2C(=O)c2cc(S(=O)(=O)O)ccc21,inactive,
CCCCCCCCCCCCCc1ccccc1,inactive,
CCN(CC)c1cccc(C)c1,inactive,
CC(=O)OC/C=C(/C)CCC=C(C)C,inactive,
c1ccc2cnccc2c1,inactive,
C=CC(=O)NC(C)(C)C,inactive,

SMILES,outcome,AC50
C=CC(C)(CCC=C(C)C)OC(=O)C=Cc1ccccc1 (stereo not given),inactive,
CCCCCCOc1ccc(N)cc1,inactive,
CC(CC=O)CC(C)(C)C (stereo not given),inactive,
CC1C(C)(C)C2=C(C(=O)CCC2)C1(C)C (stereo not given),inactive,
O=S(=O)(O)c1ccc(N=Nc2c(O)ccc3ccccc23)cc1,inactive,
CCCCCC1=CCCC1=O,inactive,
CC1CCC(C(C)(C)S)C(=O)C1 (stereo not given),inactive,
Cc1noc(NS(=O)(=O)c2ccc(N)cc2)c1C,inactive,
CC1=C(O)C(=O)C(C)O1 (stereo not given),inactive,
N=C1C=CC(=C(c2ccc(N)cc2)c2ccc(N)cc2)C=C1,inactive,
[Cl][Eu]([Cl])[Cl],inactive,
Cc1c(C(=O)c2c[nH]n(C)c2=O)ccc(S(C)(=O)=O)c1C1=NOCC1,inactive,
CCC[Si](OC)(OC)OC,inactive,
CCCc1ccc(O)c(OC)c1,inactive,
CCCCC(C=O)CC (stereo not given),inactive,
CCC(C)C(=O)OCCc1ccccc1 (stereo not given),inactive,
CC(C)(c1ccccc1)c1ccc(Nc2ccc(C(C)(C)c3ccccc3)cc2)cc1,inactive,
CCOC(=O)C1=NOC(c2ccccc2)(c2ccccc2)C1,inactive,
OCCCc1ccccc1,inactive,
Clc1cc(Cl)c(Cl)c(Cl)c1Cl,inactive,
